# Among all 2,100 compounds or so, about 770 (37%) were called active.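 Rule for the calls: active = by-eye trace score of 1 for enhancers or -1 for inhibitors, so actives lie on both sides (some results past the limit were not filed as active); inactive = score 0, or 3 fluorescent, or 4 baseline rise.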 Some of the results follow.
# Target: G protein-activated inward rectifier potassium channel 2 (Homo sapiens) + G protein-activated inward rectifier potassium channel 1 (Homo sapiens) (UniProt P48051+P48549)
# Assay: GIRK1/2 thallium flux modulators, retest, confirmation, cell-based, HEK293 rmGlu8/hGIRK1/2, FluoZin-2 (AID 623911)
# Settings: HEK293 rmGlu8/hGIRK1/2, thallium flux FluoZin-2; actives lie on both sides; glutamate co-added at its EC20 level
# Sequence of G protein-activated inward rectifier potassium channel 2 (Homo sapiens) + G protein-activated inward rectifier potassium channel 1 (Homo sapiens) (P48051 whole entry, looked up): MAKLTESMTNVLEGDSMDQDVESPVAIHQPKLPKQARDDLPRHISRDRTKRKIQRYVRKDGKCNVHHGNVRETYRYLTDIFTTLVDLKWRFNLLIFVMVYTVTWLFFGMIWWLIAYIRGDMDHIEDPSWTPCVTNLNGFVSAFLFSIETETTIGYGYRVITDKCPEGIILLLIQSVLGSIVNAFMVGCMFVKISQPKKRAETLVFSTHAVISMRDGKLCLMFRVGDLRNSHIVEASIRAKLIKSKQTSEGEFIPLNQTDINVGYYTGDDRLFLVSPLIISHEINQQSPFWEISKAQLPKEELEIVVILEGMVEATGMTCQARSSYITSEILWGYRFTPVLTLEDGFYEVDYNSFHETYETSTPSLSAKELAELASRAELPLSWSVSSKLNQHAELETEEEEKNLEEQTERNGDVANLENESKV
# Sequence of G protein-activated inward rectifier potassium channel 2 (Homo sapiens) + G protein-activated inward rectifier potassium channel 1 (Homo sapiens) (P48549 whole entry, looked up): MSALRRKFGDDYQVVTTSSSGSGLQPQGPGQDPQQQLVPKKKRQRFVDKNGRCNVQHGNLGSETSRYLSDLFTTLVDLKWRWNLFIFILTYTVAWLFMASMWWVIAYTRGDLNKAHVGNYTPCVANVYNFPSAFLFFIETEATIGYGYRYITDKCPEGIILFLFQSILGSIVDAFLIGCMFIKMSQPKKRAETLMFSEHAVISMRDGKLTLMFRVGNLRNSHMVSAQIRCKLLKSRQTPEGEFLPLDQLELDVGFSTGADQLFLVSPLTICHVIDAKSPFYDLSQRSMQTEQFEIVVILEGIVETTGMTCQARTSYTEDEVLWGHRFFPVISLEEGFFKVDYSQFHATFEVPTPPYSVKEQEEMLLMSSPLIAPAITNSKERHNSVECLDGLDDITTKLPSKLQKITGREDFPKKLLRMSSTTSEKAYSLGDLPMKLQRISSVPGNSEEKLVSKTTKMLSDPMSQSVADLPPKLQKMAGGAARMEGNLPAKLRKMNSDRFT
row,SMILES,manual score
1,COc1ccccc1N=Cc1nc(-c2ccccc2)oc1OC(C)=O,0 (inactive)
2,O=C1c2cccc3c(O)ccc(c23)C(=O)N1Cc1ccccc1,3 (inactive)
3,NC1=NC2(CCCCC2)n2c(nc3ccccc32)N1,0 (inactive)
4,O=C(c1cnn2c(C(F)(F)F)cc(-c3cccs3)nc12)N1CCN(Cc2ccccc2)CC1,-0.5 (inactive)
5,Cc1ccc(NC(=O)CN2c3cccc4cccc(c34)S2(=O)=O)cc1S(=O)(=O)N1CCOCC1,1 (active)
6,COc1cccc(OCCc2c(C)n[nH]c2C)c1,0 (inactive)
7,CCOC(=O)C1CCCN(c2nc(C)nc3c2oc2ccccc23)C1 (stereo not given),-1 (active)
8,CC1=NN(c2ccccc2)C(=O)C1C(=O)c1ccc(Cl)cc1 (stereo not given),0.5 (inactive)
9,O=C(COc1ccc2ccccc2c1CN1CCOCC1)N1CCc2ccccc21,-1 (active)
10,CCN(CC)c1ccc2cc(C(=O)NNC(=O)c3ccc(S(=O)(=O)N4CCCCC4)cc3)c(=O)oc2c1,0 (inactive)
11,CC(C)(C)c1nnc(N/N=C/c2ccccc2)n(N)c1=O,0 (inactive)
12,COc1ccc(-c2nnc3sc(C4CCCCC4)nn23)cc1OC,0 (inactive)
13,COC(=O)c1c(NC(=O)Cc2cccs2)sc(C(=O)NC2CCCCC2)c1C,0 (inactive)
14,CN=C1S/C(=C\c2cc(C)n(-c3ccccc3F)c2C)C(=O)N1C,0 (inactive)
15,CC(C)(C)NC(=O)C(=O)NNC(=O)c1ccc(C(C)(C)C)cc1,1 (active)
16,CC1Cc2ccccc2N1C(=S)NC(=O)c1ccc(Cl)cc1Cl (stereo not given),1 (active)
17,O=C1c2ccccc2C(Nc2ccc3c(c2)OCCO3)N1Cc1ccccc1 (stereo not given),-1 (active)
18,O=c1c2ccccc2nc(-c2ccccc2)n1/N=C/c1ccc([N+](=O)[O-])cc1,0 (inactive)
19,CC(=O)Nc1ccc(SCC(=O)c2cc(C)n(-c3ccccc3F)c2C)cc1,0 (inactive)
20,CCOC(=O)C1=C(NC(=S)NC(=O)c2ccccc2)c2ccccc2CC1(C)C,0 (inactive)
21,Cc1ccc(C(=O)N/N=C(/CC(=O)c2cccs2)C(F)(F)F)cc1,1 (active)
22,Cc1cc(C)cc(NC(=O)Cn2cc3c(n2)CCCCC3)c1,1 (active)
23,O=C(NC(=S)Nc1ccccn1)c1ccco1,1 (active)
24,CCOC(=O)Cc1csc(NC(=O)Nc2ccccc2)n1,1 (active)
25,Cc1nc(SC2CCOC2=O)c2c(C)c(C)sc2n1 (stereo not given),1 (active)
26,C=CCOc1cccc(C2C(C(=O)c3ccc(C)o3)=C(O)C(=O)N2c2nccs2)c1 (stereo not given),3 (inactive)
27,O=C(c1ccccc1)N1CCCc2ccccc21,0 (inactive)

row,SMILES,manual score
1,CCOC(=O)/C(=C\C=C1/Sc2cc(OCC)c(OCC)cc2N1CC)C(C)=O,3 (inactive)
2,CCOC(=O)c1c(NC(=S)NCCc2ccccc2)sc2c1CC(C(C)C)OC2 (stereo not given),0 (inactive)
3,O=c1[nH]c2ccccc2n1CCC1CCCCC1,0 (inactive)
4,Oc1[nH]c2ccccc2c1N=NC(=S)NCC1CCCO1 (stereo not given),0.5 (inactive)
5,COc1ccc(-c2c3c(=O)n(C)c(=O)n(C)c3cn2-c2ccccc2)cc1,0 (inactive)
6,CC(C)CNC(=S)NNC(=O)c1csc2c1CCC(C)C2 (stereo not given),0 (inactive)
7,CCC1(C)Cc2c(sc3c2c(=O)n(C)c2nnc(SCc4ccc5c(c4)OCO5)n32)CO1 (stereo not given),0 (inactive)
8,CCSc1nnc(NC(=O)C(Cc2ccccc2)n2cccc2)s1 (stereo not given),0 (inactive)
9,COc1cc(-c2nnc(CSc3nc4ccccc4s3)o2)cc(OC)c1OC,-0.5 (inactive)
10,O=C(CSc1nc(CCC2CCCC2)nc2ccccc12)NCc1ccc2c(c1)OCO2,1 (active)
11,CC(=O)C1=C(C)NC(SCC(=O)c2ccc(Cl)cc2Cl)=C(C#N)C1c1ccco1 (stereo not given),-1 (active)
12,CCCCCCCC1CC(CSC(=N)N)OC1=O (stereo not given),-1 (active)
13,C=CCN1C(=O)/C(=C2/Sc3ccccc3N2C)SC1=Nc1c(C)n[nH]c1C,0 (inactive)
14,CCN(CC)c1cnn(C/C(=N\OC)c2ccc(Cl)cc2)c(=O)c1Br,-1 (active)
15,COc1cc(C)ccc1OCCOc1cc(C)ccc1Cl,0 (inactive)
16,COC(=O)[C@H]1CCCN1C(=O)Nc1cccc(Oc2c(F)c(F)c(F)c(F)c2F)c1,0 (inactive)
17,O=C(N/N=C/c1ccc2cccc(OCc3ccccc3)c2n1)c1ccc(Br)cc1,0.5 (inactive)
18,O=C(NC(=S)N(CCCCO)C1CCCCC1)c1sc2ccccc2c1Cl,1 (active)
19,COc1cccc2c1OC[C@@H](CO)[C@H]2N(C)C(=O)Nc1ccccc1,0 (inactive)
20,O=c1c2cccnc2[nH]c(=S)n1Cc1ccccc1,0 (inactive)
21,O=C(c1ccc(Br)o1)N1CCN(c2ccc3nnc(-c4ccc(F)cc4)n3n2)CC1,0 (inactive)
22,CCOC(=O)c1cccc(-n2c(C)cc(C=O)c2C)c1,0 (inactive)
23,O=C(NC(=S)N1CCN(c2ccc(Cl)cc2[N+](=O)[O-])CC1)c1ccco1,1 (active)
24,O=C(NCCCn1ccnc1)Nc1ccc(Cl)c(Cl)c1,0 (inactive)
25,COc1ccc(-c2ccnc3nc(Sc4ncc(C(F)(F)F)cc4Cl)nn23)cc1,0.5 (inactive)
26,Cc1ccc(-c2nc3ccccc3o2)cc1NC(=S)NC(=O)c1cc2ccccc2o1,0 (inactive)
27,O=C(CN1CCCCC1)Nc1cccc(Oc2ccccc2)c1,0 (inactive)

row,SMILES,manual score
1,NC(=O)c1noc(C(=O)N(CC(=O)NC2CCCC2)Cc2ccc3c(c2)OCO3)c1N,0 (inactive)
2,Cc1cccc(NC(=O)NC(=S)NC(=O)c2ccccc2)c1,0 (inactive)
3,N#Cc1nc(COc2ccccc2)oc1N1CCN(c2cccc(Cl)c2)CC1,0 (inactive)
4,CCOC(=O)C1=C(CC)Nc2ccccc2N=C1NC(=O)Nc1ccc(Cl)c(Cl)c1,1 (active)
5,COc1ccc2cc(Br)ccc2c1CC(=O)NC1CC(C)(C)NC(C)(C)C1,0 (inactive)
6,CCCC(c1c(C)n(C)n(-c2ccccc2)c1=O)c1c(C)n(C)n(-c2ccccc2)c1=O,0 (inactive)
7,CN(Cc1ccccc1)C(=S)NC(=O)c1ccc(-c2ccccc2)cc1,0 (inactive)
8,CCCCCCn1cnc2c(c1=O)c1nc3ccccc3nc1n2/N=C/c1ccco1,0 (inactive)
9,CCCCCC/C(C)=C1/SC(=S)NC1=O,1 (active)
10,Cc1cc(NC(=O)Nc2ccccc2)n(-c2ccccc2)n1,1 (active)
11,O=C(NC(=Nc1ccccc1)N1CCOCC1)Nc1ccccc1,1 (active)
12,Cc1sc2ncnc(N(C)Cc3cccs3)c2c1C,-1 (active)
13,CCCCOc1ccc(C(=O)OC2CC(C)N(C)CC2C)cc1 (stereo not given),-1 (active)
14,Cc1oc(-c2ccccc2)nc1CS(=O)CC(=O)O (stereo not given),1 (active)
15,Clc1ccccc1-c1nnc2sc(-c3ccccn3)nn12,0.5 (inactive)
16,CCC1(C)CC(c2csc(N)n2)CCO1 (stereo not given),0 (inactive)
17,Oc1c(C=NCc2ccncc2)sc2ccccc12,1 (active)
18,COC(=O)C(C)N(C(=O)c1cccc2ccccc12)c1c(C)cccc1C (stereo not given),-1 (active)
19,CN1C(=O)C2(C(C#N)=C(N)N(c3cc(Cl)cc(Cl)c3)C3=C2C(=O)CCC3)c2ccccc21 (stereo not given),0 (inactive)
20,CCOC(=O)c1c(-c2ccc(C)o2)csc1NC(=S)NC(=O)N(C)C,1 (active)
21,S=C1NC(c2ccccc2)=NCN1c1ccc(Cl)cc1,0.5 (inactive)
22,O=C(NC(=S)Nc1ccc(N2CCOCC2)c(Cl)c1)c1cncc(Br)c1,1 (active)
23,CCc1nnc(NC(=O)CSc2nnc(-c3c[nH]c4ccccc34)n2CC)s1,0 (inactive)
24,C=CCOc1cccc(C2/C(=C(/O)c3ccc(C)cc3)C(=O)C(=O)N2CCN2CCOCC2)c1 (stereo not given),0 (inactive)
25,COc1ccc(OCc2nc(N)nc(Nc3ccccc3)n2)cc1,0 (inactive)
26,CCCCN(C)S(=O)(=O)c1ccc(C(=O)Nc2nnc(-c3cccs3)o2)cc1,1 (active)
27,CCOc1cc(C2NN=C(c3ccc(C)cc3)S2)ccc1O (stereo not given),0.5 (inactive)

row,SMILES,manual score
1,CC(=O)Nc1cccc2c1C(=O)N(c1cccc(C)c1)C2=O,0 (inactive)
2,CCCc1cc(-c2n[nH]c(=S)n2Cc2ccccc2)cs1,0 (inactive)
3,O=C(NC(=S)Nc1ccc2c(c1)OCO2)c1ccccc1,0 (inactive)
4,Cc1cccc(C(=O)NC(=S)NNC(=O)c2ccccc2Cl)c1,1 (active)
5,COC(=O)c1sc(NC(=S)NC(=O)c2ccccc2Cl)nc1C,1 (active)
6,CCN(CC)S(=O)(=O)c1cccc(S(=O)(=O)c2cccc(S(=O)(=O)N(CC)CC)c2)c1,-1 (active)
7,CCOC(=O)N1CCC(NC(=O)c2cnn3c2NC(c2ccco2)CC3C(F)(F)F)CC1 (stereo not given),0 (inactive)
8,Nc1c(C(O)(C(F)(F)F)C(F)(F)F)ccc2ccccc12,0 (inactive)
9,Cc1cc(C(=O)N2CCN(CCc3ccccc3)CC2)no1,0 (inactive)
10,c1csc(CCNc2ncnc3sc4c(c23)CCC4)c1,-1 (active)
11,Nc1nc(Nc2ccccc2)nc(NCc2ccco2)c1[N+](=O)[O-],0 (inactive)
12,CCOc1ccc(C(=O)CN2CCN(S(=O)(=O)c3ccc(Br)cc3)CC2)cc1,0 (inactive)
13,N=c1oc2ccc3ccccc3c2cc1-c1nc(-c2ccccc2)cs1,3 (inactive)
14,Cc1ccc(C)c(NC(=S)NNC(=O)c2cc3c(s2)CCC(C)C3)c1 (stereo not given),1 (active)
15,CCOC(=O)C1CCN(C(=O)NC23CC4CC(CC(C4)C2)C3)CC1,0 (inactive)
16,CCc1ccc(C(=O)OCC(=O)Nc2cccc(S(=O)(=O)NC3=NCCCCC3)c2)cc1,1 (active)
17,Cc1nn2c(NCCCN(C)C)c3c(nc2c1-c1ccccc1)CCC3,-1 (active)
18,Cc1cccc(OCC(O)Cn2c(=N)n(CCN3CCCCC3)c3ccccc32)c1 (stereo not given),-1 (active)
19,O=C(NC(=S)NC1CCCCCC1)c1cncc(Br)c1,0 (inactive)
20,Cc1ccc(C(=O)Nc2nc(-c3ccccc3)c(-c3ccccc3)o2)cc1,1 (active)
21,Cc1ccc(C)c(OCC(=O)Nc2nc3ccc([N+](=O)[O-])cc3s2)c1C,0 (inactive)
22,CCOC(=O)CC1=C(C(=O)OCC)C(c2cccs2)C(C#N)=C(N)O1 (stereo not given),0 (inactive)
23,CCOC(=O)C1CCCN(c2ncnc3c2oc2ccccc23)C1 (stereo not given),-1 (active)
24,C=CCNC(=S)Nc1sc2c(c1C(=O)OCC)CC(C)(CC)OC2 (stereo not given),1 (active)
